Data taken from PubChem BioAssay (NCI).
Compounds without any hit were thinned out: in the full panel of roughly 83,000, 20% have a hit.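 Testing used 96-well plates and a 48-hour single-concentration exposure. Example: -40 means 40% of the starting cells died.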 Calls of active or inactive are those of the source. How the source made its calls: active means growth percent below 10; inactive means the rest.

Key:
Experiment in all cases: NCI-60 one-dose screen, 48 h (100 = growth as untreated, 0 = no growth, -100 = all killed)
Conditions in all cases: 10 µM unless noted
[1] = test system: BT-549 breast
[2] = test system: MDA-MB-435 melanoma
[3] = test system: SW-620 colon
[4] = test system: MCF7 breast
[5] = test system: HCT-116 colon
[6] = test system: HCC-2998 colon
[7] = test system: KM12 colon

Measured: growth

COc1ccc(C(=O)c2cc(F)c(F)c(OC)c2F)cc1OC(=O)CCl
inactive: [1] 36.3% | [3] 20.6% | [4] 19.2% | [5] 20.5% | [6] 79.5% | [7] 31.1%
active: [2] -27.7%

COc1ccc(/C=C/C(=O)/C=C(/C=C/c2ccc(OC)c(OC)c2)OB(F)F)cc1OC
inactive: [1] 44.3% | [4] 20.1% | [6] 102% | [7] 36.1%
active: [2] 8.23% | [3] -21.8% | [5] -45.6%

CCOC(=O)CC[C@H](NC(=O)c1ccc(NC)c2ccccc12)C(=O)OCC
inactive: [1] 100% | [2] 105% | [3] 93.6% | [4] 94.7% | [5] 92% | [6] 115% | [7] 103%

Nc1ccccc1NS(=O)(=O)c1ccc(Cl)cc1
inactive: [1] 101% | [2] 90.6% | [3] 99.3% | [4] 94% | [5] 97% | [6] 84.4% | [7] 100%

COc1cccc(C(=O)OCCn2nc3c4c(cccc42)C(=O)c2ccccc2-3)c1O
active: [2] 6.92%
inactive: [1] 52.8% | [3] 20.9% | [4] 18.4% | [5] 29.6% | [7] 29%

c1ccc2c3c([nH]c2c1)C(c1ccc(C2NCCc4c2[nH]c2ccccc42)cc1)NCC3 (centres undefined)
inactive: [1] 86.9%
active: [2] -91.6% | [3] -80% | [4] -81.2% | [5] -91.7% | [6] -64.8% | [7] -62%

COc1ccc(/C=C/C(=O)c2ccc(NC(=O)CSc3nnc(-c4ccc(OC)c(OC)c4)n3-c3ccccc3)cc2)cc1
inactive: [1] 55.2% | [2] 45.3% | [3] 10.2% | [6] 94.9% | [7] 61.3%
active: [4] -8.34% | [5] -85.8%

C=C(C)[C@@H]1CCC=C2CC[C@]3(C)[C@H](CC[C@@H]4[C@@]5(C)CCCNC(C)(C)[C@@H]5CC[C@]43C)[C@H]21
inactive: [1] 89.2% | [2] 16.8% | [7] 19.9%
active: [3] -50.2% | [4] 0.921% | [5] -54.8% | [6] 5.32%

Cc1cc(C)nc(NS(=O)(=O)c2ccc(Nc3ccc4c5c(n(CCCN(C)C)c(=O)c4c3)-c3ccccc3C5=O)cc2)n1
inactive: [1] 91.8% | [2] 98.8% | [3] 54.2% | [4] 30.6% | [5] 56.4% | [6] 73.6% | [7] 71.6%

COC(=O)/C=C1\SC(=Nc2ccc(C(F)(F)F)cc2)N(CCc2c[nH]c3ccccc23)C1=O
active: [1] -21.8% | [2] -85.1% | [3] -76.1% | [4] -7.91% | [5] -63.4% | [6] -90.6% | [7] -62.8%

COc1ccc(OCC(=O)OC(C)C)cc1
inactive: [1] 109% | [2] 101% | [3] 94.4% | [4] 93.8% | [5] 114% | [6] 103% | [7] 93.8%

Cc1cc(NC(=O)CNc2nc(Oc3ccc(F)cc3)nc(-c3ccc(F)cc3)n2)ccc1Cl
inactive: [1] 100% | [2] 105% | [3] 101% | [4] 94.8% | [5] 82.1% | [7] 103%

COc1ccc([C@H]2[C@@H](F)C(=O)N2c2cc(OC)c(OC)c(OC)c2)cc1F
active: [2] 0.354% | [5] 5.59%
inactive: [1] 15.3% | [3] 28.7% | [4] 12.8% | [6] 32.9% | [7] 10.7%

CSc1nc(-c2ccco2)c2c(N)[nH]nc2n1
inactive: [1] 102% | [2] 115% | [3] 111% | [4] 94.2% | [5] 84.1% | [6] 111% | [7] 44.1%

CS(=O)(=O)O[C@@H]1C(=O)N(c2cc3c4ccccc4ccc3c3ccccc23)[C@H]1c1ccc(F)cn1
active: [2] -26%
inactive: [1] 44.6% | [3] 22.5% | [4] 21.6% | [5] 14.3% | [6] 60.1% | [7] 23%

Cc1c(Cl)cccc1NC(=O)c1sc2nc3c(cc2c1N)CCCCC3
inactive: [1] 48.7% | [3] 25.3% | [4] 20.8% | [5] 32.3% | [6] 55.7% | [7] 24.7%
active: [2] -0.269%

COc1ccc2nc(-c3ccc(Cl)cc3)cc(C(=O)N3N=C(c4ccc(N)cc4)CC3c3ccccc3)c2c1 (centres undefined)
inactive: [1] 44% | [3] 36% | [4] 11.9% | [5] 34.8% | [7] 18.7%
active: [2] 4.25%

C=C1C(=O)O[C@H]2[C@H]1CC/C(COC(=O)CCCCCCCCC(=O)OC/C1=C/CC[C@@]3(C)O[C@H]3[C@H]3OC(=O)C(=C)[C@@H]3CC1)=C\CC[C@@]1(C)O[C@@H]21
inactive: [7] 20.2%
active: [1] 2.59% | [2] 8.17% | [3] 2.58% | [4] -37% | [5] -62.7%

CCOC(=O)c1ccc(Nc2ncnc3ccc(NC(=O)c4ccccc4)cc23)cc1
inactive: [1] 86.5% | [2] 91.1% | [3] 96% | [4] 75.7% | [5] 91.4% | [7] 75.2%

COc1ccc(Nc2cc(NC(=O)CNc3cc(OC)c(Cl)c(OC)c3Cl)ncn2)cc1
inactive: [1] 83.2% | [2] 74% | [3] 96.3% | [4] 71.7% | [5] 69.9% | [7] 81.5%

COC(=O)c1nc(-c2ccccc2)oc1S(=O)(=O)n1nc(-c2ccccc2)cc1N
inactive: [1] 82.2% | [2] 63.6% | [3] 10.9% | [4] 80.9% | [5] 84.8% | [7] 92.2%

CN(C)CCCn1c2c(c3cc(-c4ccco4)ccc3c1=O)C(=O)c1ccccc1-2
active: [4] -21.6%
inactive: [1] 83.9% | [2] 66.6% | [3] 30.2% | [6] 71.7% | [7] 44.4%

O=C(/C(=C/c1ccc([N+](=O)[O-])cc1)SCc1ccc(Cl)cc1)c1ccc(F)cc1
inactive: [1] 78.2% | [2] 49.2% | [7] 23.3%
active: [3] -9.4% | [4] -11.9% | [5] -54.9%

C=C1C(=O)O[C@H]2[C@H]1CC/C(C=Nc1c(N)cc(C(F)(F)F)cc1Br)=C\CC[C@@]1(C)O[C@@H]21
inactive: [7] 30%
active: [1] -22.6% | [2] 4.47% | [3] -63.1% | [4] -2.09% | [5] -80.6%

Cc1nc2sc(C(=O)Nc3ccccc3Cl)c(N)c2cc1C(C)O (centres undefined)
active: [2] 5.06%
inactive: [1] 78.8% | [3] 57.6% | [4] 48.6% | [5] 67.8% | [7] 56.1%

C/C(=N\NC(=O)c1ccncc1)c1ccc(N)cc1
inactive: [1] 93.2% | [2] 102% | [3] 101% | [4] 95.9% | [5] 99.6% | [7] 106%

CCCCc1nc(Cl)c(C2CC(c3ccc(Cl)cc3)=NN2c2cc(Cl)cc(Cl)c2)[nH]1 (centres undefined)
inactive: [1] 72% | [2] 83.2% | [3] 16.8% | [4] 85.1% | [6] 102% | [7] 89%

Nc1ccc2c(c1)C(=O)C(=O)c1c-2nc2ccccn12
inactive: [7] 20%
active: [1] -34.6% | [2] -87.3% | [3] 4.01% | [4] -54.7% | [5] 1.3%

C=C1C(=O)O[C@H]2[C@H]1CC/C(COC(=O)c1c[nH]c3ccccc13)=C\CC[C@@]1(C)O[C@@H]21
active: [1] -37.2% | [2] -82.9% | [3] -61.4% | [4] -52.7% | [6] -80.9% | [7] -47.4%

Cc1c(Br)cccc1NC(=O)c1sc2nc3c(cc2c1N)CN(Cc1ccccc1)CC3
active: [2] -42.9%
inactive: [1] 29.3% | [3] 18.4% | [4] 14.9% | [6] 41.1% | [7] 23.5%

CC1(C)[C@@H](O)CC[C@]2(C)[C@H]3CC[C@@H]4[C@H]5[C@H](c6cn(-c7ccccc7)nn6)CC[C@]5(CO)CC[C@@]4(C)[C@]3(C)CC[C@@H]12
inactive: [1] 80% | [2] 93.9% | [3] 94.3% | [4] 52.8% | [5] 94.4% | [7] 88%

COc1ccccc1C(=O)/C=C/c1cc2cccc(OC)c2[nH]c1=O
inactive: [4] 13.4%
active: [1] -3.55% | [2] 6.42% | [3] -6.28% | [5] -15% | [7] -49.1%

COc1cc(C2=N/C(=C\c3cc4ccccc4nc3Oc3ccccc3)C(=O)N2C(=N)N)cc(OC)c1OC
inactive: [1] 32.7% | [2] 95.2% | [3] 87.8% | [4] 75.5% | [5] 52.8% | [7] 79.6%

COc1ccc(/C=C(/C(=O)N2CCN(Cc3ccccc3)CC2)c2cc(OC)c(OC)c(OC)c2)cc1O
inactive: [1] 77.2% | [3] 45.6% | [4] 20.9% | [5] 32% | [7] 55.9%
active: [2] 1.04%

C=C1C(=O)O[C@H]2[C@H]1CCC(/C=N/c1ncc(Br)cc1N)=C\CC[C@@]1(C)O[C@@H]21
active: [1] 1.35% | [3] -62.7% | [4] -3.68% | [5] -52.6%
inactive: [2] 22.6% | [7] 53.9%
